Source: PubChem BioAssay (The Scripps Research Institute Molecular Screening Center)
FBW7 activator: human FBW7 E3 ligase activation, primary screen | AlphaScreen FBW7–phospho-cyclin E peptide binding, activator screen | normalized activity (activation), % at 26.1 µM | 650,000 tested, 0.13% active; in the data active = normalized activity above about 1.9%;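 also: purified mutant Fbw7 with reduced substrate affinity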
GPR151 ag: activates the human receptor GPR151; PathHunter beta-arrestin GPR151 cells, luminescence; activation, % at 11.2 µM; 650,000 tested, 1% active; in the data active = activation above about 4.9%;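 also: 0% = median of compound wells and 100% = cells with positive control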
Target sequence (Q8TDV0 whole entry, looked up): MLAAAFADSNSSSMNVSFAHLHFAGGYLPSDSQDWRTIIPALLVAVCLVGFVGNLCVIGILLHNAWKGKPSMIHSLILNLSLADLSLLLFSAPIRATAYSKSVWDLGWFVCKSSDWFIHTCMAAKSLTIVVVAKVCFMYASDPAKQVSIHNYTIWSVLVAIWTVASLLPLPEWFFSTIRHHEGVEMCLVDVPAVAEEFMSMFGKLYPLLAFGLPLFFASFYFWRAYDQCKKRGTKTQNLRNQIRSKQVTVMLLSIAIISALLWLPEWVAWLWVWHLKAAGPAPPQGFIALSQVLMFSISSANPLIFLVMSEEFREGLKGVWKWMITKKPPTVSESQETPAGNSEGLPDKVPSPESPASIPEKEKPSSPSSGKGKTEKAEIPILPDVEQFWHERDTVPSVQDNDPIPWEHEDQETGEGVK
TEAD-YAP block: TEAD-YAP interaction inhibition. HEK-TIYL cells, TEAD-Gal4/YAP UAS-luciferase luminescence. AID 1259422. 640,000 tested, 1.4% active. inhibition, % at 9.12 µM; in the data active = inhibition above about 32%;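 also: 0% = median of test compound wells and 100% = reference inhibitor wells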
MITF inh: blocks human microphthalmia-associated transcription factor; O75030; AlphaScreen MITF homodimerization, bead proximity signal; inhibition, % at 2.6 µM; 650,000 tested, 0.91% active; in the data active = inhibition above about 50%;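 also: 0% = vehicle wells with protein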
* hit, by the source's call. Only some compounds are listed: those with a hit (about 3.4% of all), similar ones and a draw of the others.

SMILES	FBW7 activator	GPR151 ag	TEAD-YAP block	MITF inh
CCOc1ccc(-c2cccc(NC(=O)NCc3ccccc3)c2)nn1	0	-2	-13	9
Nc1nc(NCc2ccccc2)cc(-c2ccc(N3CCOCC3)nc2)n1	0	2	2	10
O=C(Cn1c(-c2ccccn2)nc2ccccc21)N1CCCCC1	1	-3	2	1
S=C1NC2(CCCCC2)Nc2sc3c(c21)CCCC3	1	1	5	16
CC(=O)c1c(C)n(-c2ccc(N(C)C)cc2)c2ccc(O)cc12	0	0	40*	5
O=C(/C=C/c1ccc(Cl)cc1)Nc1ccc(CN2CCOCC2)cc1	0	0	41*	-1
NC(=O)c1c(NC(=O)c2ccc(Br)o2)sc2c1CCCCC2	0	-4	85*	-5
Cc1ccc(Cl)cc1NC(=O)CN(c1ccc(Cl)cc1)S(C)(=O)=O	0	-1	13	1
CCOC(=O)CSc1nc2c(sc(=S)n2-c2ccc(Cl)c(C)c2)c(=O)n1-c1ccccc1OC	2.1*	1	-9	25
O=C(CNC(=S)N(Cc1cccs1)C1CCCCC1)NCCc1ccccc1	0	0	-14	7
Cc1ccc(C(=O)Nc2sc3c(c2C(=O)O)CCCCC3)cc1	0	-3	83*	-3
Cc1cccc(N(Cc2ccccc2F)S(C)(=O)=O)c1	1	0	1	7
N#CC(C#N)C(C#N)(C#N)C1CCC/C(=C\c2ccco2)C1=O (stereo not drawn)	-1	2	-2	81*
O=C(Nc1ccc(Cl)c(-c2nc3ccccc3o2)c1)c1ccccc1F	0	-1	15	6
Oc1ccc(/C=C/c2ccc3ccccc3n2)cc1	1	-10	85*	-6
COc1ccccc1C(NC(C)=O)c1cc([N+](=O)[O-])c2cccnc2c1O (stereo not drawn)	-1	0	-8	85*
CCSc1nnc(NC(=O)c2ccccc2[N+](=O)[O-])s1	0	2	-3	10
CC(=O)Nc1ccc(Oc2nc(C)nc3scc(-c4cccs4)c23)cc1	0	0	2	-1
O=C(N/N=C/c1ccc(O)cc1O)c1cc2ccccc2cc1O	-1	-1	67*	4
Cc1onc(-c2ccccc2)c1C(=O)Nc1sc2c(c1C#N)CCCC2	0	-1	32*	-20
COc1ccc(CCNC(=O)CN(C)c2nn3c(=O)cc(C)nc3s2)cc1OC	0	0	-8	1
COc1cccc(C(=O)N/N=C/c2c[nH]c3ccccc23)c1	0	0	-13	-11
CCOc1cc(/C=N/NC(=O)Cn2c3ccccc3c(=O)c3ccccc32)ccc1O	0	2	59*	-12
CCCn1c(C2CC(=O)N(c3ccc(OCC)cc3)C2)nc2ccccc21 (stereo not drawn)	0	1	2	4
COc1ccc(CC(=O)Nc2nc3c(s2)C(=O)CC(C)(C)C3)cc1	0	0	1	-5
SMILES	FBW7 activator	GPR151 ag	TEAD-YAP block	MITF inh
CC(=O)Nc1ccc(NC(=O)c2cncc(-c3ccc(C(=O)N4CCN(C)CC4)cc3)c2)cc1	0	2	-4	18
Cc1ccc(N/C=C/C(=O)c2cccs2)cc1	0	1	81*	37
COc1cccc(-c2nn3c(C4COc5ccccc5O4)nnc3s2)c1 (stereo not drawn)	0	2	61*	5
COc1ccc(C2C(C(=O)N3CCN(c4ccccc4OC)CC3)c3ccccc3C(=O)N2c2ccc(OC)cc2)cc1 (stereo not drawn)	0	0	34*	3
Nc1cccc(-c2nc(N)c3ncn(-c4ccsc4)c3n2)c1	0	0	54*	3
Cc1cccc(-n2nnnc2Sc2ccc([N+](=O)[O-])c3cnccc23)c1	0	3	46*	6
O=C(c1n[nH]c(=O)c2ccccc12)N1CCC[C@@H]2CN(Cc3cccs3)CC[C@H]21	0	-1	4	6
COc1ccc(-c2cc(C(F)(F)F)n3nc(C(=O)N4CCC(C)CC4)cc3n2)cc1	0	1	-11	11
CCOC(=O)c1c(NC(=O)CSc2nnc(CNC(=O)c3ccccc3F)n2-c2ccc(F)cc2)sc2c1CCC2	0	0	-10	-11
Cc1cccc2nc(Cn3ccccc3=O)cn12	0	0	-1	13
COc1ccc(CNC(=O)c2ccc3c(c2)CC(c2nc4ccc(-c5ccnc(N)n5)cc4[nH]2)CO3)cc1 (stereo not drawn)	7.5*	1	12	-2
COC(=O)c1ccccc1NC(=O)CN(c1ccccc1OC)S(C)(=O)=O	0	-1	-1	-19
CCOC(=O)c1cc2cccc(NS(=O)(=O)c3ccc(OC)cc3)c2[nH]1	0	0	52*	-4
COc1cc(C(=O)N2N=C(c3ccccc3)CC2c2ccccc2)cc(OC)c1OC (stereo not drawn)	0	0	53*	-1
CC(C)n1cnc2c(NC3CC3)nc(N3CCN(c4ccccn4)CC3)nc21	0	2	35*	12
CSc1nnc(NC(=O)c2ccccc2C)s1	0	-9	41*	3
COc1ccc(OC)c(C2c3cc(OC)c(OC)cc3CCN2C(C)=O)c1 (stereo not drawn)	0	-1	12	19
CN(C)c1ccc2c(c1)OC(N)=C(C#N)C2c1ccc(C(F)(F)F)cc1 (stereo not drawn)	0	2	9	-9
CCOC(=O)c1c(NC(=O)/C=C\C(=O)O)sc(C)c1C	0	0	21	7
CCOc1ccccc1N1CCN(Cc2cc(OC)c(OC)c(OC)c2)CC1	1	-1	41*	35
CC(C)NC(=O)c1cccnc1SCc1cccc(Br)c1	0	2	-1	13
Nc1cccc2c1C(=O)N(c1ccc3ccccc3c1)C2=O	2.4*	0	-54	1
COc1ccccc1COCC(O)CNC(C)(C)C (stereo not drawn)	0	1	10	39
Cc1ccc(-c2nnc(Cc3ccccc3)o2)cc1	0	-2	-58	-10
N#C/C(=C(/O)COC(=O)c1cc2ccccc2cc1O)c1nc2ccccc2[nH]1	0	-1	3	-5
SMILES	FBW7 activator	GPR151 ag	TEAD-YAP block	MITF inh
CC(=O)c1ccc(NC(=O)CN2CCN(Cc3nc4ccccc4[nH]3)CC2)cc1	0	2	1	-8
Cc1n[nH]c(C)c1CNC(=O)c1ccc(CN2CCCC(c3ccccc3)CC2)[nH]c1=O (stereo not drawn)	1	1	5	12
CCN(Cc1ccccc1)c1ccc(/C=N/Nc2ncnc(N)c2[N+](=O)[O-])cc1	-1	-4	37*	12
COc1ccc(NC(=O)c2sc3ncnc(N4CCN(c5ccccc5F)CC4)c3c2C)c(OC)c1	0	1	6	1
Cc1cc(C)nc(/N=C(\N)Nc2cccc(OCc3ccccc3)c2)n1	0	1	50*	7
O=C(NCC1CCCO1)c1ccc2c(=O)n(Cc3ccco3)c(SCC(=O)N3CCN(c4ccccc4)CC3)nc2c1 (stereo not drawn)	0	0	35*	-2
O=C(Nc1ccc(CN2CCN(c3ccccn3)CC2)cc1)c1ccc(F)c(F)c1	0	-2	-59	-3
COc1ccccc1/C=C/C(=O)Nc1ccc2[nH]ncc2c1	0	0	35*	-5
COC(=O)c1cc(OC)c(OCCN2CCCCC2)c(OC)c1	0	-1	6	14
CCN1CCN(c2ncn(-c3ccc(Nc4nccc(-c5cc(N6CCOCC6)cc(C(F)(F)F)c5)n4)cc3)n2)CC1	0	-1	-6	7
CN(C)CCN(C)Cc1ccc(N(C)C)cc1	0	1	13	45
Cc1cc(C(=O)Nc2c(C)nn(Cc3c(Cl)cccc3Cl)c2C)no1	0	0	33*	0
